Source: PubChem BioAssay (EPA / NIEHS)
Calls of active or inactive are those of the source. The calls were made as follows: active = hit-call score of the fitted dose curve at least 0.9, where 1 is the maximum; inconclusive = response in the unintended direction; inactive = score below 0.9.

target: Estrogen receptor (Homo sapiens) (UniProt P03372); assay: OT_ER_ERaERa_1440: Odyssey Thera (OT) 24-hour HEK293T Protein-Complementation Assay for Estrogen Receptor-alpha/-alpha Homodimer (AID 2283349);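 also: hits raise fluorescence above DMSO for agonists and antagonists alike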
Sequence (P03372 whole entry, looked up, the tested form may be a part): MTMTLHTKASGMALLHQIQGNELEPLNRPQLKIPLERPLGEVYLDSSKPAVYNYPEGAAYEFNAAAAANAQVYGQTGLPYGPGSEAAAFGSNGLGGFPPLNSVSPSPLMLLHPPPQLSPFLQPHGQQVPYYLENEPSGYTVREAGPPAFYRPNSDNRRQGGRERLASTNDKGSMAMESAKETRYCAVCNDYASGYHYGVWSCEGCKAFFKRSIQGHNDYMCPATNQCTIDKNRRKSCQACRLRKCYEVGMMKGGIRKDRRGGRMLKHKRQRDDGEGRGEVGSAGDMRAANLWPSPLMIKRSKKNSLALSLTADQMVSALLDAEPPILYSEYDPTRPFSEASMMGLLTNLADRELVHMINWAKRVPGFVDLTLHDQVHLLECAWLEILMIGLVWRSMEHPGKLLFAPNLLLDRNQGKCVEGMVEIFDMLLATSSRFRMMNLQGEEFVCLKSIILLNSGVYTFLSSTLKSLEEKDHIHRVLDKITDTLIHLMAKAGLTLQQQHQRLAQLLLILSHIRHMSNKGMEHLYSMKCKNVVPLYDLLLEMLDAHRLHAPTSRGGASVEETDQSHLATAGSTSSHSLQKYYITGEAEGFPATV
Description: OT_ER_ERaERa_1440 is a cell-based assay that uses HEK293T, a human kidney cell line, with measurements taken at 24 hours after chemical dosing in a 384-well plate.OT_ER_ERaERa_1440 is one of one assay component(s) measured or calculated from the OT_ER_ERaERa_1440 assay. It is designed to make measurements of protein fragment complementation, a form of binding reporter, as detected with fluorescence intensity signals by Protein-fragment Complementation technology.Data from the assay component OT_ER_ERaERa_1440 was analyzed into 1 assay endpoint. This assay endpoint, OT_ER_ERaERa_1440, was analyzed in the positive analysis fitting direction relative to DMSO as the negative control and baseline of activity. Using a type of binding reporter, measures of receptor for gain-of-signal activity can be used to understand the binding at the pathway-level as they relate to the gene ESR1. Furthermore, this assay endpoint can be referred to as a primary readout, because the performed assay has only produced 1 assay endpoint. To generalize the intended target to other relatable targets, this assay endpoint is annotated to the nuclear receptor intended target family, where the subfamily is steroidal.
Protein-fragment complementation assay, or PCA, is a method for the identification and quantification of protein-protein interactions. In the PCA, the proteins of interest ("bait" and "prey") are each covalently linked to fragments of a third protein (e.g. DHFR, which acts as a "reporter"). Interaction between the bait and the prey proteins brings the fragments of the reporter protein in close proximity to allow them to form a functional reporter protein whose activity can be measured. The OT ER alpha / ER alpha assay is a homodimer PCA of the ligand binding domain (amino acids 310-547) of human ER alpha stably expressed in HEK293T cells. […] Fluorescent signal in the basal state of the assay is very low and is primarily punctuate and cytoplasmic. Modulation of this assay is quantified as an increase in mean fluorescence intensity in the nucleus (for agonists) or in the nucleus and cytoplasm (antagonists) relative to vehicle controls, and can be quantified on a high content imaging device or a laser scanning cytometer. The latter instrument is favored for this assay because of the rapid mode of data acquisition, the ability to acquire data from the entire cell population in a well (as opposed to a fraction of the well on the high content devices) and the larger dynamic range typically achieved with this instrument. To assess sensitivity of the ER alpha/ER alpha LBD assay to ligand, cells were treated with the ER agonist 17 beta-estradiol (E2) in 10-point concentration- response format for 24 hours and monitored response on a laser scanning plate cytometer (Acumen eX3; TTP Lab Tech).

Structure (SMILES) | outcome | AC50
O=C(O)CC(O)(CC(=O)O)C(=O)O | inactive | –
Cc1ccc(C(C)(C)C)c(O)c1 | inactive | –
CS(=O)(=O)c1ccc([C@@H](C[C@H]2CCC(=O)C2)C(=O)Nc2cnccn2)cc1Cl | inactive | –
CCCCc1nc2cccnc2n1Cc1ccc(-c2ccccc2-c2nnn[nH]2)cc1 | inactive | –
O=C(O)CN(CC(=O)O)CC(=O)O | – | 10.9 µM (active)
Cc1c(C)c2c(c(C)c1O)CCC(C)(COc1ccc(CC3SC(=O)NC3=O)cc1)O2 (stereo not given) | inactive | –
O=[Si]=O | inactive | –
CCCCCCCCCCCCCCOS(=O)(=O)O | inactive | –
CN(C)CCCN(C)CCCN(C)C | inactive | –
O=C1CCCCC1 | inactive | –
CC1(C)C(=O)NC(=O)N1CO | inactive | –
CCC(C)N(C)C(=O)c1cc2ccccc2c(-c2ccccc2Cl)n1 (stereo not given) | inactive | –
NC1CCCCC1 | inactive | –
Nc1nc(=S)c2[nH]cnc2[nH]1 | inactive | –
CN(C)C(=O)NC1(c2ccccc2)CCN(CCC[C@]2(c3ccc(Cl)c(Cl)c3)CCCN(C(=O)c3ccccc3)C2)CC1 | inactive | –
COc1ccc(OC(F)(F)F)cc1CN[C@H]1CCCN[C@H]1c1ccccc1 | inactive | –
O=Cc1ccccc1C=O | inactive | –
CCCCCCCCCC[N+](C)(C)[O-] | inactive | –

Structure (SMILES) | outcome | AC50
COC(=O)CCC(=O)OC | inactive | –
CCCCCCC(CCCCCCCCCCC(=O)OCC(COC(C)=O)OC(C)=O)OC(C)=O (stereo not given) | inactive | –
OCC(CO)n1cnc(-c2ccc(F)cc2)c1-c1ccnc(Oc2ccccc2)n1 | inactive | –
NC(=Nc1ccccc1)Nc1ccccc1 | inactive | –
O=C(O)c1[nH]n(-c2ccc(S(=O)(=O)O)cc2)c(=O)c1N=Nc1ccc(S(=O)(=O)O)cc1 | inactive | –
CC(C)OC(=O)C(C)(C)Oc1ccc(C(=O)c2ccc(Cl)cc2)cc1 | inactive | –
Oc1ccc(O)cc1 | inactive | –
COc1ccc(C(=O)Nc2nc3ccccc3c(NCc3ccccc3)c2C#N)cc1 | inactive | –
CCCCCCCC(=O)OC | inactive | –
O=C(N[C@@H](c1ccccc1)[C@@H]1CCCCN1)c1cccc(C(F)(F)F)c1Cl | inactive | –
CCc1nc(N)nc(N)c1-c1ccc(Cl)cc1 | inactive | –
O=C(NS(=O)(=O)/C=C/c1cccs1)c1ccc(F)cc1Br | inactive | –
CCCCCCCCCCCCCCCCO | inactive | –
CC1=C(C)S(=O)(=O)CCS1(=O)=O | inactive | –
CSc1ccc(Oc2ccc(S(N)(=O)=O)cc2CN(C)C)cc1C | inactive | –
CC(C)c1cccc(C(C)C)c1 | inactive | –
c1ccc2occc2c1 | inactive | –
